High-throughput results: PubChem BioAssay, National Center for Advancing Translational Sciences (NCATS)
HPGD inh = qHTS Assay for Inhibitors of HPGD (15-Hydroxyprostaglandin Dehydrogenase); purified HPGD, NADH fluorescence kinetic, PGE2 substrate; Potency, µM, usual class: inhibitors; hit rate 4.3% among 150,000; AID 894, 2007
Target sequence (P15428 whole entry, looked up): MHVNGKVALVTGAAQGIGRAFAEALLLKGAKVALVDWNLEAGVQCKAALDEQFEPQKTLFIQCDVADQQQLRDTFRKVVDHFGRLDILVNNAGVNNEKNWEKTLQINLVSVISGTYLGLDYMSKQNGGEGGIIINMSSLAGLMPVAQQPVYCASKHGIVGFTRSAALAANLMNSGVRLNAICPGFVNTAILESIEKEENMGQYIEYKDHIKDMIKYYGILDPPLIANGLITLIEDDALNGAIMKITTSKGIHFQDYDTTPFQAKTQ
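20 nM HPGD preincubated 15 min at room temperature with compound in 50 mM Tris-HCl pH 8, 0.01% Tween 20. Started with 1 mM NAD+ and 30 uM prostaglandin E2; NADH fluorescence (360/450 nm) read 5 times over 30-s intervals, last minus first.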
Lamin A splicing = qHTS Assay for Modulators of Lamin A Splicing; HeLa LMNA splicing GFP/RFP minigene ratio, 48 h; Potency, µM (doses to about 46.1 µM), usual class: inhibitors; hit rate 0.01% among 200,000; active = well fitted inhibition curve with a large enough effect in the signal ratio, with a control signal flat, not every such curve was filed as active; inconclusive = small, poorly fitted or top-dose-only effect, or effect the other way, or a change in a side signal; the % refers to the signal ratio
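Read-out is the ratio of GFP to DsRed2 object intensity, acquired by 488 nm laser-scanning cytometry on HeLa lamin A-EGFP minigene reporter cells. Compound incubation 48 hrs at 37 °C in Opti-MEM with 2% FBS; DMSO 0.5% final.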
KinaseGlo FLuc = Counterscreen for Luciferase (Kinase-Glo TM) Inhibition | Kinase-Glo luciferase, ATP luminescence, 8 min | Potency, µM (doses to about 38.3 µM), most hits filed as inhibitors | AID 1379, 2008 | hit rate 0.28% among 200,000; active = well fitted inhibition curve with a large enough effect; inconclusive = small, poorly fitted or top-dose-only effect; also: nearly all actives have a fitted effect of over 60% in size
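Luminescence was the read-out, taken after 8-minute incubation at ambient temperature. Luciferase turned over luciferin with 10 uM ATP in imidazole pH 7.2 buffer containing KCl, MgCl2, Tween 20 and BSA.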
PNC assembly inh = High Content Assay for Compounds that inhibit the Assembly of the Perinucleolar Compartment | PC3M PTB-GFP, PNC prevalence imaging, 16 h; hits give low values | activity change (PNC), negative = inhibition, % at 10 µM | hit rate 3.1% among 140,000 | AID 2417, 2010;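 active = readout at or below -70, meaning at least 70% loss of cells showing the perinucleolar compartment, a nuclear body marking cancer cells; inconclusive = readout between -30 and a set limit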
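Read-out is percentage of cells bearing a perinucleolar compartment, from automated 20x imaging of fixed, Hoechst-stained PC3M PTB-GFP cells. Cells were seeded 4 h, then exposed 16 h to compound (23 nl of library stock) in duplicate plates.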
ALDH1A1 block = qHTS Assay for Inhibitors of Aldehyde Dehydrogenase 1 (ALDH1A1); Potency, µM (top dose mostly 75.3 µM), usual class: inhibitors; hit rate 7.3% among 220,000; Purified ALDH1A1, NADH fluorescence, propionaldehyde substrate; Aldehyde dehydrogenase 1A1 (Homo sapiens), P00352
Target sequence (P00352 whole entry, looked up): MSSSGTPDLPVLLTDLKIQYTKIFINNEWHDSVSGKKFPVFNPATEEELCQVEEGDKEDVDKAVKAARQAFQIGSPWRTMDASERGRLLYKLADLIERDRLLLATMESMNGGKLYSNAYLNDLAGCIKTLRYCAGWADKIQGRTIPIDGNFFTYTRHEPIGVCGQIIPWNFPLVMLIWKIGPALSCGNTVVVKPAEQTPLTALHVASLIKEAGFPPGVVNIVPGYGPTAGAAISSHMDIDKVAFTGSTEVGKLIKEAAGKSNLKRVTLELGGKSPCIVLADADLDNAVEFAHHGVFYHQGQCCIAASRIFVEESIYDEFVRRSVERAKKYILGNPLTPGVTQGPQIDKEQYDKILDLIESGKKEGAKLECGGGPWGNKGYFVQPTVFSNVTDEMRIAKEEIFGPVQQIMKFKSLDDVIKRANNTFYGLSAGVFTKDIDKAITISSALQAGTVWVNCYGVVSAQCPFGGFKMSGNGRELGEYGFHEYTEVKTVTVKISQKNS
Numbers stand for hits; i = inactive; ? = inconclusive; nt = no result given; ! = not active in a repeat; [ ] = another dose, or the depositor's remark. Hits are enriched below; roughly 10% of the tested compounds scored in any of these assays. Unless noted, calls follow the shape of the dose curve; as a rule, active = well fitted inhibition curve with a large enough effect (not every such curve was filed as active); inconclusive = small, poorly fitted or top-dose-only effect, or another doubt; inactive = no such curve, though single readings can be large or run the other way.

SMILES	HPGD inh	Lamin A splicing	KinaseGlo FLuc	PNC assembly inh	ALDH1A1 block
COCCCn1c(SCc2cccc(C(F)(F)F)c2)nc2cc(OC)c(OC)cc2c1=N	?	?	i	-106	?
Cc1c(Cl)cccc1-n1ncc(C(=O)Nc2ccc3c(c2)OCCO3)c1C1CCN(C(=O)OC(C)(C)C)CC1	nt	i	nt	nt	nt
COC(=O)[C@@H]1C[C@H]2CC[C@H](O)C[C@H]2N1Cc1c(F)cccc1Cl	i	nt	i	nt	i
Cc1csc(NC(=O)c2cc3c(s2)CCCC3)n1	nt	?	nt	i	?
C=CCn1c(SCC(=O)Nc2cc3oc4ccccc4c3cc2OC)nnc1-c1cnccn1	nt	i	nt	?	28.2µM
Cc1cc(C)c2c(CN3CCN(Cc4ccc5c(c4)OCO5)CC3)cc(=O)oc2c1	i	?	i	i	13µM
COc1ccc(-c2nnn(CC(=O)Nc3sc4c(c3C#N)CCCC4)n2)cc1	i	i	i	?	10µM
CCCCCC(=O)N(O)C1CC(=O)N(c2ccccc2)C1=O (stereo not given)	15.8µM	?	i	i	0.794µM
O=C(N(c1ccccc1)c1ccccc1)N(c1ccccc1)c1ccccc1	nt	nt	nt	nt	i
Cc1ccc(NC(=O)/C=C/C(=O)O)c([N+](=O)[O-])c1	i	i	i	i	18µM
CCCn1c2ccccc2c2cnn(CC(=O)NCCc3ccc(C)cc3)c(=O)c21	nt	i	nt	nt	nt
Cc1ccc(OC(=O)c2ccc(N3CCOCC3)c([N+](=O)[O-])c2)cc1	?	i	i	?	7.1µM
CSc1nnc2c3ccccc3n(CCc3ccccc3)c2n1	i	?	i	-118.5	8.91µM
Cc1nc(N/N=C/c2ccccn2)sc1C	i	?	8.91µM	?	i
COc1cccc(NC(=O)CSc2nnc(C)s2)c1	i	i	i	i	i
O=C(c1cccc(F)c1)N1CCC2(CC1)CN(Cc1ccccc1)C2	i	nt	i	nt	i
Cc1ccc(O)c(C(CC(=O)N2CCCC2)c2ccccc2)c1 (stereo not given)	7.08µM	i	i	i	i
CC(=O)c1ccc(N2CCN(C(=O)c3ccc4c(=O)n(-c5ccccc5)c(=O)[nH]c4c3)CC2)cc1	i	?	i	-107.6	14.1µM
Cc1ccc(O)c(CNc2cccc3cccnc23)c1	nt	i	i	nt	i
CCCS(=O)(=O)N1CC(=O)N(c2cccc(Cl)c2)C(C)(C(=O)NC2CCCCC2)C1 (stereo not given)	nt	i	nt	nt	nt
Cc1ccc(-c2nc(NC(=O)CSc3cc(C)c4ccccc4n3)ns2)cc1	12.6µM	i	i	i	i
CC(C)Oc1ccc(C(CC(=O)NCc2ccco2)c2ccccc2)cc1 (stereo not given)	11.2µM	i	i	i	?
Cc1oncc1C(=O)Nc1ccc(C(F)(F)F)cc1	i	?	i	?	i
COc1cc(C=O)ccc1OS(=O)(=O)c1ccc(NC(C)=O)cc1	i	i	i	i	?
CC(C)(C)c1cnnn1-c1ccc(NC(=O)c2ccc3c(c2)OCO3)cc1	i	i	i	i	11.9µM
SMILES	HPGD inh	Lamin A splicing	KinaseGlo FLuc	PNC assembly inh	ALDH1A1 block
Oc1ccc(Nc2nc(-c3ccc(Cl)cc3)cs2)cc1	i	nt	i	nt	i
O=C(c1ccc(Cl)cc1)c1coc2ccc(O)cc12	i	?	i	i	i
CO[C@@H]1c2cc(F)ccc2/C(=C\CCOC(=O)C/C=C/c2ccccc2)[C@H]1C	i	nt	i	nt	i
COC(=O)C1=C(N)Oc2cc(C)n(Cc3cccnc3)c(=O)c2C1c1ccc(OC)c(OC)c1OC (stereo not given)	i	i	i	?	i
O=c1cc(O)n(-c2ccccc2)c(=S)[nH]1	i	i	i	-100	?
COc1ccc(/C(O)=C2\C(=O)C(=O)N(c3cc(C)on3)C2c2cccc(OC)c2OC)cc1C (stereo not given)	i	i	i	i	i
O=c1c2ccccc2c2ccccc2c(=O)n1-c1cc2c3ccccc3ccc2c2ccccc12	i	nt	i[7.66 µM]	nt	i[13.5 µM]
CC1CCN(S(=O)(=O)c2ccc(Cl)cc2Br)CC1	?	?	i	?	i
CC1(C)CC(=O)C(/C=N/c2ncccc2C(=O)O)=C(O)C1	?	i	i	i	12.6µM
CN1CCN(c2ncc3c(n2)CCN(Cc2ccc(Br)s2)C3)CC1	nt	i	nt	nt	nt
CCC1(C)NC(=O)N(/N=C/c2cc(OC)c(O)c(OC)c2)C1=O (stereo not given)	nt	nt	i	nt	10µM
CC(C#N)On1c(SC(C)C#N)nc2ccccc2c1=O (stereo not given)	i	i	i	i	16µM
N#Cc1c(NC(=O)c2cc(C3CC3)on2)sc2c1CCC2	i	?	i	i	?
Cc1occc1-c1nnc(SCC(=O)Nc2ccccc2-c2ccccc2)n1C	i	?	i	i	22.4µM
CCCCC[C@H](O)/C=C/[C@H]1OC(O)C[C@H](O)[C@@H]1C/C=C\CC(=O)O (stereo not given in full)	i	nt	i	nt	i
CCCCCCc1ccc(-c2ncc(N)cn2)cc1	?	i	i	?	?
CCCN(CCC)C(=O)c1ccc2c(=O)n(Cc3ccco3)c(=S)[nH]c2c1	nt	?	i	nt	25µM
CC1=CC(C)C2C(=O)N(O)C(=O)C2C1 (stereo not given)	i	i	i	?	14µM
CCN(CC(=O)Nc1ccc2c(c1)OCCO2)CC(=O)Nc1ccc2c(c1)OCO2	nt	nt	i	nt	10µM
N#CC1=C(N)C2=CCCC[C@H]2[C@H](c2ccc(Br)cc2)C1(C#N)C#N	i	?	i	i	13µM
c1ccc2c(CSCc3cccc4ccccc34)cccc2c1	i	nt	i[7.66 µM]	nt	i[13.5 µM]
Cc1cccc(/C=N\NC(=O)c2csnn2)c1	3.2µM	i[0.0737 µM]	?	i	i
Cc1ccc(Cl)cc1NC(=O)CSC(N)=O	i	i	i	?	1.6µM
O=C(Cn1ccc2ccccc2c1=O)NCCC(=O)NC1CCN(Cc2ccccc2)CC1	i	i	i	-85.9	i
O=C(O)c1c(Cl)c(Cl)c(Cl)c(Cl)c1-c1c2cc(I)c(=O)c(I)c-2oc2c(I)c(O)c(I)cc12	32µM	?	13µM	nt	32µM
SMILES	HPGD inh	Lamin A splicing	KinaseGlo FLuc	PNC assembly inh	ALDH1A1 block
CCCOc1ccc(N2C(=O)CC(N(CCc3ccc(OC)c(OC)c3)C(=S)Nc3ccccc3)C2=O)cc1 (stereo not given)	i	?	i	i	25µM
COc1cc(/C=C2\SC(=O)NC2=O)ccc1Oc1ccc([N+](=O)[O-])cc1[N+](=O)[O-]	nt	?	i	nt	?
CN(CCCNC(=O)c1cn(C)c2ccc(S(=O)(=O)N(C)C)cc2c1=O)c1ccccc1	i	?	i	?	?
C=CCCCCCCCCCCCC(O)CC(O)CO (stereo not drawn) (tested in a mixture with another compound)	i	nt	i	nt	i
C=CCNC(=O)c1oc2ccc(S(=O)(=O)N(CC)CC)cc2c1C	20µM	i	i	i	20µM
CCn1cc(C(=O)O)c(=O)c2cc(F)c(N3CCNC(C)C3)c(F)c21 (stereo not given)	?	?	i	nt	?
c1ccc2oc(SCc3cn4ccccc4n3)nc2c1	i	i	i	i	3.16µM
